Publication PMC5540273 (PLoS ONE, 2017)

system: T1, MEK3; details: concentration: 1 μM,replicates: in singlicate; n = 1
T1 construct: gene MAP2K3
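Note: KINOMEscan kinase panel screen.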

| Compound | %Inh |
| --- | --- |
| CC(=O)Nc1ccc(-c2cc3ncnc(SCC(=O)O)c3s2)cc1 | 6% |
| Cn1ccc2ncnc(Oc3ccc(NC(=O)Nc4cc(C(C)(C)C)on4)c(Cl)c3)c21 | 15% |
| O=C(Nc1cccc(Oc2ccc3nccn3n2)c1)Nc1cccc(C(F)(F)F)c1 | 29% |
| COC(=O)c1cccc(NC(=O)NC2CCN(c3ccnc(NCc4ccc(F)cc4)n3)CC2)c1 [GSK1379860] | 0% |
| CN(c1cccc(CNc2nc(Nc3ccc4c(c3)CC(=O)N4)ncc2C(F)(F)F)c1)S(C)(=O)=O | 62% |
| Cn1ccc2ncnc(Oc3ccc(NC(=O)Nc4cccc(C(F)(F)F)c4)c(Cl)c3)c21 | 0% |
| C[C@@H](Oc1cc(-n2cnc3cc(-c4cnn(C)c4)ccc32)sc1C(N)=O)c1ccccc1Cl [GSK580432] | 0% |
| COC(=O)Nc1nc2cc(Oc3ccc(NC(=O)Nc4cc(C(F)(F)F)ccc4Cl)cc3)ccc2[nH]1.Cl [GW697465] | 0% |
| O=c1[nH]cc(-c2ccc(O)cc2)c2sc(-c3ccncc3)cc12 [GSK1033723] | 0% |
| C[C@@H]1CCN(C(=O)N2CCCC2)C[C@@H]1N(C)c1ncnc2[nH]ccc12 | 29% |
| COc1ccc(Nc2nccc(N3CCC(NC(=O)c4cccc(C#N)c4)C3)n2)cc1 (stereo not drawn) [GSK1379730] | 0% |
| CN(c1ccccc1CNc1nc(Nc2ccc3c(c2)CC(=O)N3)ncc1C(F)(F)F)S(C)(=O)=O | 93.1% |
| CSc1nccc(-c2c(-c3ccc(F)cc3)ncn2CCCN2CCOCC2)n1.Cl [SB-217146] | 33% |
| CC(=O)Nc1nc2cnc(Nc3cc(NC(=O)c4cccc(CC(C)(C)C#N)c4)ccc3C)nc2s1 | 0% |
| C[C@@H](Oc1cc(-n2cnc3ccc(-c4ccncc4)cc32)sc1C(N)=O)c1ccccc1Cl [GSK483724] | 34% |
| CS(=O)c1ccc(-c2coc3ccc(-c4n[nH]c(=O)o4)cc23)cc1 (stereo not drawn) | 25% |
| CS(=O)(=O)Nc1ccc(-c2ccnc3[nH]ccc23)cc1 [GSK993273] | 43% |
| Cl.Cl.NC[C@H](CC1CCCCC1)NC(=O)c1ccc(-c2ccnc3[nH]ccc23)s1 [GSK1581428] | 93.8% |

| Compound | %Inh |
| --- | --- |
| COc1cc2nccc(Nc3ccc(Oc4ccccc4)cc3)c2cc1OC.Cl [GI261656] | 0% |
| COc1cc2c(Nc3ccc(NC(=O)c4ccccc4)cc3)ncnc2cc1OCCCN1CCOCC1 [GSK301329] | 0% |
| Cn1ccc2ncnc(Oc3ccc(NC(=O)Nc4cccc(C(F)(F)F)c4)c(F)c3)c21 | 3% |
| O=C(NOCC1CC1)c1cc(Br)c(F)c(F)c1Nc1ccc(I)cc1Cl | 15% |
| Cc1n[nH]c2cc(Nc3ccnc(Nc4cccc(CN5CCOCC5)c4)n3)ccc12 [GW682569] | 11% |
| COc1cccc(C2=C(Nc3cccc(Cl)c3)C(=O)NC2=O)c1 [SB-341556] | 15% |
| COc1cccc(CNC(=O)NC2CCN(c3ccnc(Nc4cc(OC)c(OC)c(OC)c4)n3)C2)c1 (stereo not drawn) [GSK1379765] | 15% |
| Cl.Nc1n[nH]c2cc(-c3ccccn3)ccc12 [GSK2189892] | 0% |
| Cc1ccc(CC(=O)N2CCc3cc(-c4cn(C)c5ncnc(N)c45)ccc32)cc1 [GSK2634758] | 0% |
| CN(c1ccc2c(c1)nc(NCc1ccc(F)cc1)n2C)c1ccnc(Nc2ccc(CS(C)(=O)=O)cc2)n1.Cl [GW813244] | 27% |
| Cl.c1ccc(Oc2ccc(Nc3ccnc4cc(-c5ccc(CN6CCNCC6)o5)ccc34)cc2)nc1 [GW567142] | 0% |
| CC(C)S(=O)(=O)N1CCN(Cc2ccc3c(c2)nc(NC(=O)c2ccsc2)n3C[C@H](O)c2ccccc2)CC1 [GW635815] | 0% |
| Cc1nnc(-c2ccc3occ(-c4ccc(S(C)=O)cc4)c3n2)o1 (stereo not drawn) | 0% |
| OCCn1cc(-c2cnc3nnn(Cc4ccc5ncccc5c4)c3n2)cn1 | 0% |
| CCn1c(-c2nonc2N)nc2cncc(CNC3CCNCC3)c21.Cl [SB-747651] | 16% |
| NC(=O)c1ccc(-c2cc3ncnc(SCC(=O)O)c3s2)cc1 | 9% |
| Cn1cc(-c2cccc3c(N)c(C(N)=O)nnc23)cn1 | 60% |
| CCCC(=O)Nc1n[nH]c2ncccc12 [SB-601436] | 21% |
